# A selection: hits, their analogues and other compounds. The true share with any hit is near 2.4%.
# M1 ag = agonists of human M1 muscarinic receptor; P11229; CHO-K1 hM1, Fluo-8 calcium fluorescence, agonist mode; 0% DMSO, 100% acetylcholine EC100; activation, % at 3 µM; 360,000 compounds, 0.33% hits;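 active means activation above the run's mean compound activation plus 3 SD, cut at about 16% in these data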;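 further: peak over basal fluorescence ratio within a 140 s kinetic read after compound addition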
# Target sequence (P11229 whole entry, looked up): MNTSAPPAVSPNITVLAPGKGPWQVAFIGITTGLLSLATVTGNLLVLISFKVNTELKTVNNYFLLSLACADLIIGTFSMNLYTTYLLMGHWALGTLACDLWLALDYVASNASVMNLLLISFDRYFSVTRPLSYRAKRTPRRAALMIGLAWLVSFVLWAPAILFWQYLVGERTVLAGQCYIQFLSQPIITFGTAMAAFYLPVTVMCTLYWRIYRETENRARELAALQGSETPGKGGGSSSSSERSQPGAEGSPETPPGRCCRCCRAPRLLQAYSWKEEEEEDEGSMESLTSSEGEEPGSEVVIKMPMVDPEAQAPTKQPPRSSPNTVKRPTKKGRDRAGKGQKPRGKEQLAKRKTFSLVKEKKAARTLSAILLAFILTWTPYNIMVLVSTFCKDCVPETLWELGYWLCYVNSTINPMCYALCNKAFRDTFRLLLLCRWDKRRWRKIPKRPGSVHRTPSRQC
# M1 PAM = positive allosteric modulators of human M1 muscarinic receptor | P11229 | CHO-K1 hM1, Fluo-8 calcium fluorescence, ACh EC20; 0% = ACh EC20, 100% = maximal ACh | activation, % at 3 µM | 360,000 compounds, 0.088% hits; in the data active means activation above about 19%, passing the limit was not always enough
# CHO-K1 Ca ag = counter-screen for M1 agonists: effect in parental CHO-K1 cells. Fluo-8 calcium fluorescence; scaled to maximal ATP response, vehicle zero. activation, % at 3 µM. 360,000 compounds, 0.48% hits. AID 602248; in the data active means activation above about 15%;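 further: untransfected CHO-K1 host cells lacking M1 receptor as counterscreen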
# M1 antag = antagonists of human M1 muscarinic receptor. CHO-K1 hM1, Fluo-8 calcium fluorescence, ACh EC80 antagonist. 360,000 compounds, 1.3% hits. P11229. inhibition, % at 3 µM;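 active means percent inhibition above its own plate's cutoff, namely the mean of that plate's compound wells plus 3 SD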;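 further: peak over basal fluorescence ratio during 140 s after agonist addition; 0% = ACh EC80 plus DMSO and 100% = DMSO alone without agonist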
# CHO-K1 Ca PAM = counter-screen for M1 PAMs: effect in parental CHO-K1 cells; ATP EC20, Fluo-8 calcium fluorescence; 0% at ATP EC20, 100% at ATP max; activation, % at 3 µM; 360,000 compounds, 0.02% hits; AID 602247;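 active means activation above the run cutoff, the mean activation of all test compounds plus 3 SD, cut at about 40% in these data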;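 further: peak over basal fluorescence ratio in a 140 s read after ATP addition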
# CHO-K1 Ca antag = M1 antagonist counterscreen hit in parental CHO-K1 cells; inhibition, % at 3 µM; ATP-induced calcium, Fluo-8 fluorescence; 360,000 compounds, 0.6% hits;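 active means inhibition above a per-plate cutoff, the plate's mean sample inhibition plus 3 SD, cut at about 24% in these data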;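 further: 0% = DMSO plus EC80 ATP and 100% = DMSO alone without ATP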
# An asterisk follows results filed as active.
SMILES,M1 ag,M1 PAM,CHO-K1 Ca ag,M1 antag,CHO-K1 Ca PAM,CHO-K1 Ca antag
CCC(=O)N1CCc2cc(S(=O)(=O)CCC(=O)Nc3cccc(F)c3)ccc21,-3,3,0,-25,10,-5
O=C(CCN1CCN(CCO)CC1)Nc1ccc(OCc2ccccc2)cc1,-7,8,1,-8,5,0
CCOc1ccc(-c2c(C(=O)N/N=C/c3ccc(C)cc3)nnn2-c2nonc2N)cc1,19*,18,2,-15,23,-12
C[N+](C)(C)CCCCCC(=O)/C=N/O,29*,-2,1,-7,22,-16
COCCn1cnnc1SCC(=O)Nc1cccc(S(=O)(=O)N(C)c2ccccc2)c1,-7,9,14,-2,2,11
CN(C)c1ccc2c(c1)OC(N)=C(C#N)C2c1cccc(F)c1 (stereo not drawn),4,-5,17*,11,11,8
Cc1cc(C)n(C(=O)c2c([N+](=O)[O-])c(C)nn2C)n1,-5,5,0,-4,9,1
CN(CC(=O)Nc1ccc(F)cc1)C(=O)CSc1ccc2c(c1)OCCO2,-2,5,0,-3,9,-7
CCOc1ccc(NCc2cccn2-c2nnc(N3CCC(C(=O)NCCCN4CCCCC4C)CC3)s2)cc1 (stereo not drawn),-6,-23,1,53*,21,-12
Cc1ccc(C(=O)OCC(=O)NCCc2ccc(F)cc2)cc1S(=O)(=O)N1CCOCC1,-1,7,3,-3,18,-14
CC1(C)N=C(N)N=C(N)N1c1ccc(Oc2ccc(Cl)cc2)c(Cl)c1,-9,-27,2,55*,14,-12
CCOC(=O)C1CCCN(C(=O)c2ccc(-c3ccc([N+](=O)[O-])cc3)o2)C1 (stereo not drawn),39*,-12,1,19,-22,17
CCCCC1=C(C(=O)OCC)C(C(=O)OCC)Oc2ccccc21 (stereo not drawn),-2,7,1,-16,16,-21
COc1ccc(OC)c(NS(=O)(=O)c2ccc(-n3cccn3)cc2)c1,-1,-6,2,1,-10,26*
Cc1noc(COc2ccccc2OCC(N)=O)n1,-3,12,16*,-10,19,-1
CC(C)c1ccccc1OCCCN1CCCC1,-10,-26,0,42*,-21,16
CN1CCN(c2ccc(NC(=O)COc3ccccc3[N+](=O)[O-])cc2)CC1,-16,12,0,-7,5,3
Cc1ccc(NC(=O)CNc2cccc(S(=O)(=O)N3CCCCC3)c2)cc1F,0,-3,12,6,-15,21
CCc1noc(C)c1C(=O)Nc1nc(-c2ccc(OC)cc2)cs1,-2,-19,3,37*,-17,4
COc1ccc(CNS(=O)(=O)c2ccc3c(c2)N(C(C)=O)CC(C)S3)cc1 (stereo not drawn),4,1,17*,0,-15,8
O=C(NC(c1ccccc1)c1cnccn1)C1CCN(CCCOc2ccccc2)CC1 (stereo not drawn),-9,-7,0,11,-12,0
CCN(CC)CCn1c2ccccc2c2n[nH]c(=S)nc21,-10,-28,0,36*,-4,9
CCC(C(=O)OCC(=O)N1CCN(c2ccc(OC)cc2)CC1)c1ccccc1 (stereo not drawn),-2,3,6,-6,18,-20
O=C(NC(=S)Nc1cccc2cc(O)ccc12)c1ccco1,6,12,31*,-15,-5,10
Cc1cc(Cl)ccc1NC(=S)NCCCO,-4,6,0,-12,13,-5
SMILES,M1 ag,M1 PAM,CHO-K1 Ca ag,M1 antag,CHO-K1 Ca PAM,CHO-K1 Ca antag
CCOc1ccccc1OCC(=O)OCC(=O)c1c(N)n(CC(C)C)c(=O)n(C)c1=O,1,-18,17*,28*,-7,11
CCN=C1S/C(=C\c2ccc(N3CCOCC3)cc2C)C(=O)N1CC,-2,2,0,-5,15,1
CCOc1ccc(NC(=S)NCc2ccco2)cc1,-8,-6,17*,11,16,14
Cc1ccc2c(c1)C(=O)C(=O)N2Cc1ccc(C(F)(F)F)cc1,23*,4,7,8,-12,5
CC[C@@]1(C(=O)OC)N[C@H](CN(C)S(=O)(=O)c2ccc(OC(F)(F)F)cc2)[C@@H]2C(=O)N(C)C(=O)[C@@H]21,-2,5,0,-16,13,-20
COc1ccc(CN2C(=O)/C(=C/c3ccncc3)SC2=S)cc1,4,24*,3,-10,17,-1
Cc1ccc(C2(C)NC(=O)N(CC(=O)Nc3ccc4c(c3)OCO4)C2=O)cc1 (stereo not drawn),5,6,2,-8,-1,0
CCCCC(=O)NNC(=S)NC(=O)c1ccc(C)cc1,39*,-2,14,0,6,-1
CSc1ccc(C(=O)C2CCCN(Cc3cccc4nccnc34)C2)cc1 (stereo not drawn),-8,-25,2,68*,19,-20
C(=C\c1ccccc1)/CN1CCN(C(c2cccc3ccccc23)c2nnnn2C2CCCC2)CC1 (stereo not drawn),0,-20,9,95*,28,-12
COc1ccc(NC(=O)C2(C)CCCN(C(C)C)C2)cc1OC (stereo not drawn),2,34*,0,-33,8,-13
O=C(CN1CCOCC1)Nc1ccc([N+](=O)[O-])cc1,-4,5,0,-6,2,-10
Nc1nc(N)c2c(n1)CCCC2,-2,6,0,-2,7,2
[O-][n+]1c2ccccc2c2n1CCCN=C2c1ccc(Cl)cc1,-6,-6,2,13,2,-19
COc1ccc(NC(=O)COc2ccc(N(C)S(=O)(=O)c3ccc(Cl)cc3)cc2)cc1OC,0,-13,14,38*,-20,27*
CCN(CC)CCSc1nc2ccccc2n1Cc1ccccc1,-9,-30,1,90*,19,-17
COc1cccc(-c2c(C#N)c(N)nc3c2c(C)nn3-c2ccccc2)c1O,-2,4,1,9,-10,7
Cn1c(CNC(=O)c2ccco2)nnc1SCC(=O)c1ccc(F)cc1,-3,2,1,-2,-5,0
COc1ccc(NC(=S)N2CCC(C(=O)c3ccc(Cl)cc3)CC2)cc1,-1,1,1,-5,18,-4
CCc1nc(OCC(=O)c2ccccc2)c(C#N)c2c1COC(C)(C)C2,-4,-4,1,6,-7,25*
COc1cc(N=Nc2ccc(C(=O)N(C)C)cc2)c(C)cc1N,0,-1,1,-5,2,-5

# Compound activity as filed in PubChem BioAssay.
